KB-V1 cytotox – kills drug-selected multidrug resistant KB-V1 cells. 400,000 compounds, 3.4% hits. AID 1347076. KB-V1 MDR cells viability, CellTiter-Glo, 72 h. Potency, µM (highest dose often 46.1 µM), most hits filed as cytotoxic; further: nearly all actives have a fitted effect of over 60% in size
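Luminescent ATP read-out (CellTiter-Glo, 10 min) measures survival of drug-selected KB-V1 MDR cells after 72 h, 37 degrees C compound exposure. Medium: phenol-red-free DMEM, 10% FBS. Values from fitted concentration-response curves.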
DT40 TDP1 CPT – growth inhibition of DT40 Tdp1-/-;hTDP1 cells with camptothecin (screen for TDP1 inhibitors); chicken DT40 Tdp1-/-;hTDP1 cells + 20 nM CPT, ATP luminescence, 48 h; Potency, µM (doses to about 46.2 µM), usual class: inhibitors; 420,000 compounds, 12% hits; further: nearly all actives have a fitted effect of over 55% in size
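Chicken DT40 Tdp1-/- cells complemented with human TDP1, 400 cells/well, exposed to compounds plus 20 nM camptothecin for at least 48 h at 37 C; viability read as ATP content by CellTiter-Glo luminescence.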
DT40 TDP1 no CPT – qHTS for Inhibitors of human tyrosyl-DNA phosphodiesterase 1 (TDP1): qHTS in cells in absence of CPT; DT40 Tdp1-/- hTDP1 cells, no CPT, ATP luminescence, 48 h; Potency, µM (top dose mostly 46.2 µM), actives largely listed as inhibitors; 420,000 compounds, 15% hits; further: nearly all actives have a fitted effect of over 55% in size
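Compound effects on proliferation are scored in DT40 Tdp1-/-;hTDP1 cells in the absence of CPT. ATP levels (CellTiter-Glo luminescence) are recorded after a ≥48 hr, 37 °C incubation.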
HT1080 IDH1KD tx – kills HT-1080 cells with IDH1 knockdown; 360,000 compounds, 2% hits; HT-1080 IDH1 knockdown viability, ATP luminescence, 48 h; Potency, µM (doses to about 46.1 µM), actives largely listed as cytotoxic
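Cytotoxicity counter-line: IDH1KD HT-1080, 48 h, CellTiter-Glo. Curves classed by r2, magnitude and activity.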
KB-3-1 tox – kills parental KB-3-1 adenocarcinoma cells; KB-3-1 viability, CellTiter-Glo ATP luminescence, 72 h; Potency, µM (doses to about 46.1 µM), actives largely listed as cytotoxic; 400,000 compounds, 1.4% hits; AID 1347075; further: nearly all actives have a fitted effect of over 60% in size
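Viability of parental KB-3-1 cells, measured by CellTiter-Glo luminescence, followed a 72 h incubation at 37 °C with pinned compounds in phenol-red-free DMEM containing 10% FBS.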
HT1080-NT tox – kills 2HG-producing HT-1080-NT fibrosarcoma cells; 360,000 compounds, 1.6% hits; HT-1080-NT fibrosarcoma viability, CellTiter-Glo ATP luminescence, 48 h; Potency, µM (highest dose often 46.1 µM), hits mostly cytotoxic;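 further: NT is the 2HG producing partner of a matched IDH1 knockdown line; nearly all actives have a fitted effect of over 55% in size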
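750 cells/well, RPMI + 5% FBS; 2 h settle, compound pin-transfer, 48 h at 37 degrees C. CellTiter-Glo 10 min RT, luminescence. Normalized to DMSO and media-only wells.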
Hits are given with their value; - = inactive; ? = inconclusive; . = not tested or not shown; [ ] = remark or other dose. Sampled rows, rich in hits. Any-hit rate of the full collection: about 19%. The call rests on the fitted dose curve; in most records, active means well fitted curve in the direction sought with a large enough effect; inconclusive means small, poorly fitted or top-dose-only effect, or another doubt; inactive means no such curve, though single readings can be large; an effect the other way counts as inactive or inconclusive.

SMILES	KB-V1 cytotox	DT40 TDP1 CPT	DT40 TDP1 no CPT	HT1080 IDH1KD tx	KB-3-1 tox	HT1080-NT tox
CCC(C)(C)NC(=O)/C=C/c1cccs1	-	-	-	-	-	-
Cc1ccc(S(=O)(=O)N(C)C[C@H]2Oc3cc(C#CC4CCCC4)ccc3S(=O)(=O)N([C@H](C)CO)C[C@H]2C)cc1	-	18µM	18µM	?	?	-
COc1ccc(NC(=O)c2c(C)oc3ccc(O)c(CN4CCN(Cc5ccccc5)CC4)c23)cc1	.	20.6µM	11.6µM	.	.	.
COc1ccc(CNC(=O)N2CCN(c3ccccc3OC)CC2)cc1	-	-	-	-	-	-
COC(=O)C1=C(C)NC(=O)NC1c1cn(-c2ccccc2)nc1-c1cccs1 (configuration not stated)	-	?	-	-	-	-
Cc1ccc(S(=O)(=O)NC(=O)C2(C)CCN2C(=O)Cc2cc(F)ccc2F)nc1 (configuration not stated)	-	-	-	-	-	-
Cc1ccc2nc(C)c(C(=O)N/N=C/c3cccs3)cc2c1	-	-	?	-	?	-
Cc1ccccc1C(=O)N1CCC(N2CCN(Cc3ccc(F)cc3)C(=O)C2=O)CC1	-	-	-	.	-	.
CCOC(=O)N(NC(=O)C(O)(C(C)C)C(C)C)c1ccccc1	-	-	-	-	-	-
COc1cccc(-n2ccnc2SCC(=O)N2CCCc3ccccc32)c1	?	?	?	-	-	-
Cc1csc(/C(=N/OC(=O)c2ccco2)C(N)=O)n1	-	-	-	-	-	-
COc1ccccc1C/C(N)=N/OC(=O)COc1ccc(C)cc1	?	-	?	-	-	-
O=C(O)c1cc(-c2ccc(-c3ccc(F)cc3)o2)nc2ccccc12	-	-	-	-	-	-
O=C(C[n+]1ccccc1)N1c2ccccc2Sc2ccccc21	-	?	?	-	-	-
COc1cc(OC)c(-c2oc3ccccc3c(=O)c2O)c(OC)c1	?	8.2µM	7.3µM	?	8.2µM	?
CCc1nc2ccc(C(=O)Nc3cccc(NS(C)(=O)=O)c3)cn2c1N(CC)Cc1cccc(Br)c1	?	?	16µM	?	?	23µM
Cc1cc(C=C2C(=O)c3ccccc3C2=O)c(C)n1-c1ccc(Cl)cc1	16µM	-	?	-	?	-
Cc1ccc(C(=O)c2no[n+]([O-])c2C(=O)c2ccc(C)cc2)cc1	-	2.9µM	5.8µM	?	-	?
Cc1ccc(C)c(N2CCN(C(=O)Cn3cnc4nc5c(cc4c3=O)CCCC5)CC2)c1	-	?	?	.	-	.
N#CC(=C=[N-])c1nc2ccccc2nc1-[n+]1cccc(NC(=O)c2cccs2)c1	?	5.8µM	6.51µM	-	-	-
COc1ccc(C(=O)CC(=O)C(=O)Nc2ccc(C)c(C)c2)cc1	-	20.6µM	20.6µM	-	-	-
CCOC(=O)CN1C(=O)C(Sc2n[nH]c(-c3cccc(C)c3)n2)CCc2ccccc21 (configuration not stated)	21µM	?	?	?	-	?
COc1cc(OC)c(NC(=O)CC(c2cccs2)N2Cc3ccccc3C2=O)cc1Cl (configuration not stated)	-	23µM	18µM	.	-	.
CCOc1ccccc1NC(=O)CNC(=O)c1nn(-c2ccc(OC)c(OC)c2)c(=O)c2ccccc12	?	?	9.2µM	-	-	-
Cc1c(C(=O)N2CCOCC2)oc2c1-c1nn(CC(=O)NCc3cccc(Cl)c3)cc1CC2	.	?	16µM	.	.	.
SMILES	KB-V1 cytotox	DT40 TDP1 CPT	DT40 TDP1 no CPT	HT1080 IDH1KD tx	KB-3-1 tox	HT1080-NT tox
COc1ccc(C(=O)CSc2nnc(-c3ccccn3)n2Cc2ccco2)cc1	18.4µM	-	?	-	-	-
Fc1ccc(/C=N/Nc2nnnn2-c2ccccc2)cc1	-	-	-	-	-	?
COc1ccc(S(=O)(=O)Nc2ccccc2OC)cc1NC(=O)CC1CC2CCC1C2 (configuration not stated)	21µM	?	16µM	-	-	-
CCC1CN(C(=O)Nc2ccc(C)cc2)c2cc(C)ccc2O1 (configuration not stated)	-	?	16µM	-	-	-
CCc1ccc(C#CC2=CC(=O)CC(C)(C)C2)cc1	-	?	?	-	-	-
CCN(CC)C(=O)[C@H]1C[C@H](CC(=O)NCc2ccco2)C(=O)N2CCc3c([nH]c4ccc(Cl)cc34)[C@]12C	-	16µM	16µM	-	-	-
Cc1cc(C)nc(N/N=C/C2=C(N3CCOCC3)C(=C/c3ccccc3)/CC2)n1	2.3µM	16µM	12µM	-	?	-
COc1ccc(CSCC(=O)N/N=C/c2ccccc2O)cc1	-	2.91µM	2.59µM	?	?	?
Cc1ccccc1C(=O)Nc1cccc(C(=O)N/N=C/c2ccccn2)c1	-	-	-	-	-	-
O=C(CSc1nnnn1-c1cccnc1)Nc1ccccc1F	-	-	-	-	-	-
COc1cccc(N2CCN(C(=O)c3ccc(CS(=O)c4ccccc4C)o3)CC2)c1 (configuration not stated)	?	0.52µM	0.58µM	0.73µM	1µM	0.46µM
O=Nc1c(-c2ccccc2)cc2ccccn12	-	?	-	-	-	-
Cc1ccc(NC(=O)CSc2nc3ccccc3c3nc(CCc4c(C)n[nH]c4C)nn23)c(C)c1	-	-	-	.	-	.
O=c1cc(-c2ccccc2)c2ccc(O)c(CN3CCCCC3)c2o1	13µM	-	-	-	-	-
CC(O)(c1cccc(F)c1)c1nc(-c2csc3ccccc23)cs1 (configuration not stated)	-	?	?	?	-	?
Cc1cc(C)cc(Oc2nc3c(C)cccn3c(=O)c2/C=C(\C#N)c2nc3ccccc3[nH]2)c1	-	-	-	.	-	.
Cc1cc(C)cc(OCC(=O)OCc2cc([N+](=O)[O-])cc3c2OCOC3)c1	-	-	-	-	-	-
CCC(C)NC(=S)N1CCN(C)CC1 (configuration not stated)	-	-	-	?	-	-
Cc1ccc(-c2nc(C)c(CCNC(=O)C(=O)Nc3ccc(C)c(Cl)c3)s2)cc1	-	.	.	.	-	.

High-throughput results from PubChem.
